# Several values for one entry are separate records, joined by “and”; a condition that tells them apart may be missing. Identical values can stand only once. Records with an inconclusive call do not appear. Where a structure was tested more than once in an assay, its records may differ in their call. Activity calls are given as the source filed them. Rule for the calls, unless noted: active = hit-call score of the fitted dose curve at least 0.9, where 1 is the maximum; inactive = score below 0.9.
# Legend:
# [1] = molecular target: human RAR-related Orphan Receptor gamma (RORg), RORC (gene 6097) (UniProt P51449); assay: ATG_RORg_TRANS: Attagene TRANS-FACTORIAL HepG2 Assay for human RAR-related Orphan Receptor gamma (RORg) (AID 2283011; active = hit-call score of the fitted dose curve at least 0.9, where 1 is the maximum)
# Sequence of human RAR-related Orphan Receptor gamma (RORg), RORC (gene 6097) (P51449 whole entry, looked up, the tested form may be a part): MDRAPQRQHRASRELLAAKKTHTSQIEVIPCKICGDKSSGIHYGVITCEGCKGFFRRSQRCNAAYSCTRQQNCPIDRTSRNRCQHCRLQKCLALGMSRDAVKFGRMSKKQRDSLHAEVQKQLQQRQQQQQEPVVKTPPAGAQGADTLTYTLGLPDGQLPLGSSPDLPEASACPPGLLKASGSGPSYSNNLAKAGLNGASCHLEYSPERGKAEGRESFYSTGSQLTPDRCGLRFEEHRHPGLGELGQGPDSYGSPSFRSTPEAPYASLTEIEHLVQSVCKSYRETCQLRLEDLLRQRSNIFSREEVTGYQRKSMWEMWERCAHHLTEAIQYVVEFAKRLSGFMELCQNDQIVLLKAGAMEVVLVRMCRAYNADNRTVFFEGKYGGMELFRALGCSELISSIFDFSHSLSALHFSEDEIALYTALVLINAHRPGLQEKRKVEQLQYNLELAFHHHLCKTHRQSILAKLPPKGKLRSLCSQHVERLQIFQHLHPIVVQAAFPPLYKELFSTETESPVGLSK
# Summary of the method: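 HepG2 cells transiently transfected with GAL4-UAS reporter units and chimeric RORg-Gal4 construct; after 24 h chemical exposure, reporter mRNA measured by RT-PCR with fluorescent capillary electrophoresis, gain of signal fitted against DMSO.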
# [2] = molecular target: human Thyroid Receptor alpha (THRa1), THRA (gene 7067) (UniProt P10827); assay: ATG_THRa1_TRANS: Attagene TRANS-FACTORIAL HepG2 Assay for human Thyroid Receptor alpha (THRa1) (AID 2283014; active = hit-call score of the fitted dose curve at least 0.9, where 1 is the maximum)
# Sequence of human Thyroid Receptor alpha (THRa1), THRA (gene 7067) (P10827 whole entry, looked up, the tested form may be a part): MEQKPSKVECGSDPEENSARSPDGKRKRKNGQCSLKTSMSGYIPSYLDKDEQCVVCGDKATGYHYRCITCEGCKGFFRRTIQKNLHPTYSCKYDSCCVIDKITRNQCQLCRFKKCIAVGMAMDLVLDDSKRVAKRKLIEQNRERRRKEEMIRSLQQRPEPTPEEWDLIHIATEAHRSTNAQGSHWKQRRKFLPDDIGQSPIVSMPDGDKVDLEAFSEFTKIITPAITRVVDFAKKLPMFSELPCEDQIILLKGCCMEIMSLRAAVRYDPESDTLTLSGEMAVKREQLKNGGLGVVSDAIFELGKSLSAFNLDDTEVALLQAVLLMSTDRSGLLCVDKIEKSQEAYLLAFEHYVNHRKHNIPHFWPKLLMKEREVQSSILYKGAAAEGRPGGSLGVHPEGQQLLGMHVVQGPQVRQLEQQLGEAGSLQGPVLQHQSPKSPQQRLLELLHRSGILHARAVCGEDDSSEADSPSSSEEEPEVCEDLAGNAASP
# Summary of the method: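 HepG2 cells transiently transfected with chimeric NR-Gal4 and GAL4-UAS reporter units, dosed 24 h. Reporter mRNA quantified by RT-PCR, fluorescent labeling, HpaI digestion and capillary electrophoresis; gain-of-signal fit versus DMSO.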
# [3] = molecular target: Retinoic acid receptor RXR-alpha (Homo sapiens) (UniProt P19793); assay: ATG_RXRa_TRANS: Attagene TRANS-FACTORIAL HepG2 Assay for human Retinoid X Receptor alpha (RXRa) (AID 2283012; active = hit-call score of the fitted dose curve at least 0.9, where 1 is the maximum)
# Sequence of Retinoic acid receptor RXR-alpha (Homo sapiens) (P19793 whole entry, looked up, the tested form may be a part): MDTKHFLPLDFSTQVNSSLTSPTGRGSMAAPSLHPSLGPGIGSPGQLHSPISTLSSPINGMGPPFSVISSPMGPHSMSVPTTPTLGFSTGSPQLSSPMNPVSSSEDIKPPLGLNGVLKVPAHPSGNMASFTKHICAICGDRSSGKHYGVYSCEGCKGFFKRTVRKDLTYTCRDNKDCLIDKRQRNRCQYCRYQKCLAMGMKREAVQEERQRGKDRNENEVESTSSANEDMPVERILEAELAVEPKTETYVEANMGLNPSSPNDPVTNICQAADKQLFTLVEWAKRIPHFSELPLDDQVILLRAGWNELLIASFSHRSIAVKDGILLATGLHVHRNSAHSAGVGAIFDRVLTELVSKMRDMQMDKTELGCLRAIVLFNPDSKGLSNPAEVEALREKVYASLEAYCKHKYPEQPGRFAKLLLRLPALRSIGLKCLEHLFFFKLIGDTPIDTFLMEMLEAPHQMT
# Summary of the method: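 Transient transfection of human HepG2 with multiple GAL4-UAS reporter constructs; 24 h compound exposure; total RNA isolated, reverse-transcribed, PCR-amplified, 6-FAM labelled, HpaI-cut, resolved by capillary electrophoresis. Positive-direction fit versus DMSO.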
# [4] = molecular target: human Retinoid X Receptor beta (RXRb), RXRB (gene 6257) (UniProt P28702); assay: ATG_RXRb_TRANS: Attagene TRANS-FACTORIAL HepG2 Assay for human Retinoid X Receptor beta (RXRb) (AID 2283013; active = hit-call score of the fitted dose curve at least 0.9, where 1 is the maximum)
# Sequence of human Retinoid X Receptor beta (RXRb), RXRB (gene 6257) (P28702 whole entry, looked up, the tested form may be a part): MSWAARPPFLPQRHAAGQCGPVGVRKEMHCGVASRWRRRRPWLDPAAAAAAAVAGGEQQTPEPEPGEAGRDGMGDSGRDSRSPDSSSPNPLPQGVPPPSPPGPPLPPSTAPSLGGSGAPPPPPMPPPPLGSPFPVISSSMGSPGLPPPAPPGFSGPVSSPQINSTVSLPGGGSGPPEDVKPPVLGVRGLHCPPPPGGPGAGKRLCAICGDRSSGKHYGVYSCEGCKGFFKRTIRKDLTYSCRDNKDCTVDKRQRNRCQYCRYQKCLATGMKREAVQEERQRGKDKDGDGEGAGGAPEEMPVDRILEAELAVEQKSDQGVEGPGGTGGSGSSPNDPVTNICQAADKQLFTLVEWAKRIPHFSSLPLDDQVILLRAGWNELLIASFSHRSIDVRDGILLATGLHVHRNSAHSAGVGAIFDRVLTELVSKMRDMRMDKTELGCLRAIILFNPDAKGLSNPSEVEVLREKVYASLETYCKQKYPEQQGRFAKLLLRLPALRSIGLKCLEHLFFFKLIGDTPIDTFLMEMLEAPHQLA
# Summary of the method: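 Transfect HepG2 with GAL4-UAS multi-reporter constructs (chimeric NR-Gal4, TRANS format); dose compound 24 h; isolate RNA, RT-PCR, FAM primer extension, HpaI digest; quantify by capillary electrophoresis; positive direction vs DMSO.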
# [5] = read-out: Interleukin-1 alpha (IL1a), IL1A (gene 3552); assay: BSK_BE3C_IL1a: BioMAP Diversity Plus: BE3C Assay for Interleukin-1 alpha (IL1a) Biomarker Activity (AID 2283016); details: primary human bronchial epithelial cells; actives raise or lower the signal
# Summary of the method: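 BE3C primary human bronchial epithelium; cpd 24 h; IL-1a by ELISA; bidirectional fit vs DMSO; parallel SRB (0.1% SRB, 10% TCA fix, 560 nm) for cytotoxicity.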
# [6] = read-out: Monocyte Chemoattractant Protein-1 (MCP1), CCL2 (gene 6347); assay: BSK_3C_MCP1: BioMAP Diversity Plus: 3C Assay for Monocyte Chemoattractant Protein-1 (MCP1) Biomarker Activity (AID 2283017); details: primary human endothelial cells (HUVEC); actives raise or lower the signal
# Summary of the method: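 Human umbilical vein endothelial cells (3C system) exposed to chemicals for 24 h; MCP-1 quantified by ELISA against the DMSO baseline with bidirectional fitting, and parallel SRB staining used to assess cytotoxicity.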
# [7] = read-out: Monocyte Chemoattractant Protein-1 (MCP1), CCL2 (gene 6347); assay: BSK_4H_MCP1: BioMAP Diversity Plus: 4H Assay for Monocyte Chemoattractant Protein-1 (MCP1) Biomarker Activity (AID 2283018); details: primary human endothelial cells (HUVEC); actives raise or lower the signal
# Summary of the method: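 ELISA read-out of MCP-1 from human vascular endothelial primary cells taken at 24 hours after compound exposure. Activity was fitted in both directions relative to DMSO, which served as negative control.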
# [8] = read-out: Human Leukocyte Antigen - DR isotype (HLADR), HLA-DRA (gene 3122); assay: BSK_3C_HLADR: BioMAP Diversity Plus: 3C Assay for Human Leukocyte Antigen - DR isotype (HLADR) Biomarker Activity (AID 2283019); details: primary human endothelial cells (HUVEC); actives raise or lower the signal;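 for outcome: ELISA of cell-surface HLA-DR on HUVEC 24 h after dosing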
# Summary of the method: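 HUVEC monoculture, HLA-DR measured by ELISA 24 h after chemical dosing. Fitted bidirectionally against DMSO baseline; parallel SRB staining assessed cytotoxicity, with 3C proliferation read by SRB at 48 h.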
# [9] = read-out: E-selectin (Homo sapiens) (UniProt P16581); assay: BSK_3C_Eselectin: BioMAP Diversity Plus: 3C Assay for Eselectin Biomarker Activity (AID 2283015); details: primary human endothelial cells (HUVEC); actives raise or lower the signal;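 for outcome: cell surface E-selectin protein quantified by ELISA 24 h after dosing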
# Summary of the method: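 Primary human umbilical vein endothelial cells (3C system), read 24 h after compound addition; E-selectin measured by ELISA. Bidirectional curve fitting against DMSO baseline; cytotoxicity by parallel SRB total-protein staining.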
# Sequence of E-selectin (Homo sapiens) (P16581 whole entry, looked up): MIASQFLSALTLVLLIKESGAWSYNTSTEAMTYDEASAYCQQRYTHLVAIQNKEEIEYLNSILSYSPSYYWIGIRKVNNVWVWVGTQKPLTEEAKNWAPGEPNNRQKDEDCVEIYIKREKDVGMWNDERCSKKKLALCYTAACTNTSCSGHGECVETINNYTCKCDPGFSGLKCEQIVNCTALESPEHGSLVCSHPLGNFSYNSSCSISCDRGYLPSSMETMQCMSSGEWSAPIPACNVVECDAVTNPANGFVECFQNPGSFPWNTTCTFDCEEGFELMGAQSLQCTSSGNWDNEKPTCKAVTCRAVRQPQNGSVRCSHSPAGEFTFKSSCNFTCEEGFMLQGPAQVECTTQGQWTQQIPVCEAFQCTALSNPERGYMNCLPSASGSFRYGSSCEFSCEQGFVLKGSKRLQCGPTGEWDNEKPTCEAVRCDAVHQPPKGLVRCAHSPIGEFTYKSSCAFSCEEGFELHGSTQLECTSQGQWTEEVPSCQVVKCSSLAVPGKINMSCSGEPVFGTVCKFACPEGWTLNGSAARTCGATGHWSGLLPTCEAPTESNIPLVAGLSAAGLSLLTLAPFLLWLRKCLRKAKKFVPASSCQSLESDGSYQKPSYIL
structure (smiles),measurement,setting,value
O=C1OC(=O)c2ccc3c4c(ccc1c24)C(=O)OC3=O,outcome,[1],inactive
same,outcome,[2],inactive
Brc1ccccn1,outcome,[1],inactive
same,outcome,[3],inactive
same,outcome,[2],inactive
C=CC(=O)OCCC(F)(F)C(F)(F)C(F)(F)C(F)(F)F,outcome,[1],inactive
same,outcome,[4],inactive
same,outcome,[5],inactive
same,outcome,[6],inactive
same,outcome,[7],inactive
same,outcome,[8],inactive
NCC(F)(F)C(F)(F)C(F)(F)C(F)(F)C(F)(F)C(F)(F)F,outcome,[1],inactive
same,outcome,[3],inactive
same,outcome,[4],inactive
same,outcome,[9],inactive
same,outcome,[5],inactive
same,outcome,[6],inactive
same,outcome,[7],inactive
O=C(O)CCC(F)(F)C(F)(F)C(F)(F)C(F)(F)C(F)(F)C(F)(F)C(F)(F)F,outcome,[1],inactive
same,AC50,[4],41.3 µM (active)
same,outcome,[5],inactive
same,outcome,[6],inactive
same,outcome,[7],inactive
N#CCCOCCC#N,outcome,[1],inactive
same,outcome,[3],inactive
same,outcome,[2],inactive
O=C(O)C(F)(F)C(F)(F)C(F)(F)OC(F)(C(F)(F)F)C(F)(F)F,outcome,[1],inactive
same,outcome,[3],inactive
same,outcome,[4],inactive
same,outcome,[9],inactive
same,outcome,[5],inactive
same,outcome,[6],inactive
same,outcome,[7],inactive
same,outcome,[8],inactive
Nc1cc([N+](=O)[O-])cc(Cl)c1O,outcome,[1],inactive
same,outcome,[3],inactive
same,outcome,[9],inactive
same,outcome,[5],inactive
same,outcome,[6],inactive
same,outcome,[7],inactive
Nc1cccnc1N,outcome,[1],inactive
same,outcome,[4],inactive
same,outcome,[2],inactive
O=S(=O)(Cl)C(F)(F)C(F)(F)C(F)(F)C(F)(F)C(F)(F)C(F)(F)C(F)(F)C(F)(F)F,outcome,[1],inactive
same,outcome,[4],inactive
same,AC50,[9],46.5 µM (active) and 39.2 µM (active)
same,AC50,[5],46.4 µM (active) and 47.1 µM (active)
same,outcome,[6],inactive
same,AC50,[7],22.3 µM (active)
same,outcome,[7],inactive
CCN(CC)c1ccc(C=O)c(O)c1,outcome,[1],inactive
same,outcome,[4],inactive
same,outcome,[9],inactive
same,outcome,[5],inactive
same,outcome,[6],inactive
same,outcome,[7],inactive
CCC(=O)OC(C)c1ccccc1 (stereo not drawn),outcome,[1],inactive
same,outcome,[4],inactive
same,outcome,[2],inactive
C=C(C)C(=O)OCC(F)(F)C(F)(F)C(F)(F)C(F)F,outcome,[1],inactive
same,outcome,[4],inactive
same,outcome,[5],inactive
same,outcome,[6],inactive
same,outcome,[7],inactive
C[Si](Cl)(Cl)CCC(F)(F)C(F)(F)C(F)(F)C(F)(F)C(F)(F)C(F)(F)F,outcome,[1],inactive
same,outcome,[3],inactive
same,outcome,[5],inactive
same,outcome,[6],inactive
same,outcome,[7],inactive
same,outcome,[8],inactive
Cc1cccc(C)n1,outcome,[1],inactive
same,outcome,[4],inactive
same,outcome,[2],inactive
C=CC(=O)OCC(F)(F)C(F)(F)C(F)(F)COC(=O)C=C,outcome,[1],inactive
same,outcome,[3],inactive
same,outcome,[2],inactive
same,AC50,[9],19.4 µM (active) and 32.1 µM (active)
same,AC50,[5],23.2 µM (active) and 17.5 µM (active)
same,AC50,[6],39.6 µM (active) and 30 µM (active)
same,AC50,[7],30 µM (active) and 8.24 µM (active)
same,AC50,[8],14 µM (active) and 12.3 µM (active)
O=C1C=CC(=O)N1c1ccccc1,outcome,[1],inactive
same,outcome,[3],inactive
same,outcome,[2],inactive
CN(N=O)C(=O)N[C@@H]1[C@@H](O)[C@H](O)[C@@H](CO)O[C@@H]1O,outcome,[1],inactive
same,outcome,[3],inactive
same,outcome,[2],inactive
CO[Si](C)(CCC(F)(F)C(F)(F)C(F)(F)C(F)(F)C(F)(F)C(F)(F)F)OC,outcome,[1],inactive
same,outcome,[4],inactive
same,outcome,[2],inactive
same,outcome,[5],inactive
same,outcome,[6],inactive
same,outcome,[7],inactive
same,outcome,[8],inactive
O=C1c2c(O)ccc(Nc3ccc(CCO)cc3)c2C(=O)c2c([N+](=O)[O-])ccc(O)c21,outcome,[1],inactive
same,outcome,[3],inactive
same,AC50,[2],30 µM (active)
same,outcome,[5],inactive
same,outcome,[6],inactive
same,AC50,[7],30.4 µM (active)
same,AC50,[8],10.6 µM (active)
O=C(O)C(F)(F)C(F)(F)C(F)(F)C(=O)O,outcome,[1],inactive
same,outcome,[3],inactive
same,outcome,[2],inactive
same,outcome,[5],inactive
same,outcome,[6],inactive
same,outcome,[7],inactive
same,outcome,[8],inactive
CC(C)(C)c1cc(CCC(=O)OCC(COC(=O)CCc2cc(C(C)(C)C)c(O)c(C(C)(C)C)c2)(COC(=O)CCc2cc(C(C)(C)C)c(O)c(C(C)(C)C)c2)COC(=O)CCc2cc(C(C)(C)C)c(O)c(C(C)(C)C)c2)cc(C(C)(C)C)c1O,outcome,[1],inactive
same,AC50,[4],22.3 µM (active)
F[Si-2](F)(F)(F)(F)F,outcome,[1],inactive
same,outcome,[4],inactive
same,outcome,[2],inactive
OCCCc1cccnc1,outcome,[1],inactive
same,outcome,[4],inactive
same,outcome,[2],inactive
Cc1cnccn1,outcome,[1],inactive
same,outcome,[3],inactive
same,outcome,[2],inactive
same,outcome,[5],inactive
same,outcome,[6],inactive
same,outcome,[7],inactive
NC(=O)C(F)(F)C(F)(F)C(F)(F)C(F)(F)C(F)(F)C(F)(F)C(F)(F)F,outcome,[1],inactive
same,outcome,[4],inactive
same,outcome,[2],inactive
same,outcome,[9],inactive
same,outcome,[5],inactive
same,outcome,[6],inactive
same,outcome,[7],inactive
Cc1cc(=O)[nH]c(C(C)C)n1,outcome,[1],inactive
same,outcome,[4],inactive
FC(F)(F)C(F)(F)C(F)(F)CC1CO1 (stereo not drawn),outcome,[1],inactive
same,outcome,[3],inactive
same,outcome,[2],inactive
same,outcome,[5],inactive
same,outcome,[6],inactive
same,outcome,[7],inactive
same,outcome,[8],inactive
Cc1ccc([N+](=O)[O-])c(C)c1,outcome,[1],inactive
same,outcome,[4],inactive
same,outcome,[2],inactive
CC1=CCC(=O)O1,outcome,[3],inactive
same,outcome,[4],inactive
OC(O)C(F)(F)C(F)(F)F,outcome,[3],inactive
same,outcome,[9],inactive
same,outcome,[5],inactive
same,outcome,[6],inactive
same,outcome,[7],inactive
same,outcome,[8],inactive
C=CC(=O)OCC(F)(F)C(F)(F)C(F)(F)C(F)(F)C(F)(F)C(F)(F)C(F)(F)C(F)F,outcome,[3],inactive
same,outcome,[4],inactive
same,outcome,[5],inactive
same,outcome,[6],inactive
same,outcome,[7],inactive
O=C(O)C(F)(F)OC(F)(F)C(F)(F)OC(F)(F)C(F)(F)OC(F)(F)F,outcome,[3],inactive
same,AC50,[4],13.2 µM (active)
same,outcome,[2],inactive
same,outcome,[5],inactive
same,outcome,[6],inactive
same,outcome,[7],inactive
CCCCCCCCCCCC(=O)Cl,outcome,[3],inactive
same,AC50,[4],38.5 µM (active)
CCc1cc(Cc2cc(CC)c(N)c(CC)c2)cc(CC)c1N,outcome,[3],inactive

# From PubChem BioAssay (EPA / NIEHS)
